The text below walks through data of ChEMBL document CHEMBL1961873, “Compounds: GSK PKIS; Assays: Nanosyn kinase panel” (2012).

The target in assay [1] is Mitogen-activated protein kinase 3 (Homo sapiens) (UniProt P27361). The note with it: at 1 µM.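 Further: values are mean percent inhibition of MAPK3.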
Assay [2] addresses SRSF protein kinase 3 (Homo sapiens) (UniProt Q9UPE1). The note with it: at 0.1 µM.
Assay [3] has the same target. Particulars: at 1 µM.
In assay [4] the target is Mitogen-activated protein kinase 14 (Homo sapiens) (UniProt Q16539). The note with it: at 0.1 µM.
Sequence of Mitogen-activated protein kinase 14 (Homo sapiens) (Q16539 whole entry): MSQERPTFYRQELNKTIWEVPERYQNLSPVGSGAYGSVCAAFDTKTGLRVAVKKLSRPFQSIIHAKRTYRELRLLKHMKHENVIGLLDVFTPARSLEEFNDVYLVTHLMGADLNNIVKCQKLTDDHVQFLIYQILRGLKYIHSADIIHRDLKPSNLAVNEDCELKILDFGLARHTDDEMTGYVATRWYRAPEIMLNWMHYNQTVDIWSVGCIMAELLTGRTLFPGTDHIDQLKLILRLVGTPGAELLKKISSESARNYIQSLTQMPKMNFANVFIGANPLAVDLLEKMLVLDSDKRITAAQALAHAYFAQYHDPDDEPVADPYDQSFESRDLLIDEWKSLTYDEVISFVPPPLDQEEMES
Assay [5] shares this target. The note with it: at 1 µM.
Assay [6] addresses Mitogen-activated protein kinase 11 (Homo sapiens) (UniProt Q15759). Particulars: at 0.1 µM.
The target is the same in assay [7]. Particulars: at 1 µM.
Assay [8] has as its target T1, Mitogen-activated protein kinase 13 (Homo sapiens) (UniProt O15264).
T1 sequence (whole entry): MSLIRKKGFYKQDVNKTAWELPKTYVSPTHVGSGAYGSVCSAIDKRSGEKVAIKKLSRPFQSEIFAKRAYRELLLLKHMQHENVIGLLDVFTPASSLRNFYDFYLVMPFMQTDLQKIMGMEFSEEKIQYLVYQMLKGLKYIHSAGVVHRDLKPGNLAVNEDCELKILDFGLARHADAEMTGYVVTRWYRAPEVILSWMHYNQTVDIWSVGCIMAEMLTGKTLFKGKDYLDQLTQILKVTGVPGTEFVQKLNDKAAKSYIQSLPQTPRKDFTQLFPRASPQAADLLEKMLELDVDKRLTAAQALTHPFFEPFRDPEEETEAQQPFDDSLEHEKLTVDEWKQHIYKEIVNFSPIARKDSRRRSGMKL
The note with it: at 0.1 µM.

Assay [9] concerns the target T1, Mitogen-activated protein kinase 13 (Homo sapiens). The note with it: at 1 µM.
Assay [10] concerns the target T2, Mitogen-activated protein kinase 12 (Homo sapiens) (UniProt P53778).
T2 sequence (whole entry): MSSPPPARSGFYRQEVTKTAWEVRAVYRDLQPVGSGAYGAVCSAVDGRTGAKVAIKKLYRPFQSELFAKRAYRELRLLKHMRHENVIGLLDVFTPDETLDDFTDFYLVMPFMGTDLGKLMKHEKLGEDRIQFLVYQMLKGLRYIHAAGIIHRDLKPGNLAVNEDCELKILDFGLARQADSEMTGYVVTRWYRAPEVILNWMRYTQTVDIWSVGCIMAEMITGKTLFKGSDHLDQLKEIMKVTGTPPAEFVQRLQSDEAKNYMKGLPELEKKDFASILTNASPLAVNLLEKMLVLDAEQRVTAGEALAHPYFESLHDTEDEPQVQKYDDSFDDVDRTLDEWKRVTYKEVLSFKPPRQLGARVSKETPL
Particulars: at 0.1 µM.

The target in assay [11] is T2, Mitogen-activated protein kinase 12 (Homo sapiens). The note with it: at 1 µM.
The target of assay [12] is SRSF protein kinase 1 (Homo sapiens) (UniProt Q96SB4). The note with it: at 0.1 µM.
Sequence of SRSF protein kinase 1 (Homo sapiens) (Q96SB4 whole entry): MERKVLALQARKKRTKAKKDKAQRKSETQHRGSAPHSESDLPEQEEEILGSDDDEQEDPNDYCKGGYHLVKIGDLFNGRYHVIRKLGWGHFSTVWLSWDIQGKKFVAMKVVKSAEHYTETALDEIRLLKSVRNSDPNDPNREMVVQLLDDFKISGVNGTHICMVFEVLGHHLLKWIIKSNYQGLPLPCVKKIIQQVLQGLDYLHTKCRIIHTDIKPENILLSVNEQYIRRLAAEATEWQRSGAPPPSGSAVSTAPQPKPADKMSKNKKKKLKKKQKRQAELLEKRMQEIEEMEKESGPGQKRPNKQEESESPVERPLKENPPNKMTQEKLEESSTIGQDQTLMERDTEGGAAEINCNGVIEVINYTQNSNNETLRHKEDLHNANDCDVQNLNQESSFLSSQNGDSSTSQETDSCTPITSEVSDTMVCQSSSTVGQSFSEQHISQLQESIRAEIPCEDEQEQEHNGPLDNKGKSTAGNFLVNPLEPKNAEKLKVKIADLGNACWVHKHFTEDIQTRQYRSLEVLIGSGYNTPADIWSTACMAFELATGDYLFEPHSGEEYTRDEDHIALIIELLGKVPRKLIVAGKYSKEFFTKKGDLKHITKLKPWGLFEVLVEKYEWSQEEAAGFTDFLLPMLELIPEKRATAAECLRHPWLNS
Assay [13] shares this target. Particulars: at 1 µM.
The target in assay [14] is Phosphatidylinositol 4,5-bisphosphate 3-kinase catalytic subunit alpha isoform (Homo sapiens) (UniProt P42336). Particulars: at 0.1 µM.
Sequence of Phosphatidylinositol 4,5-bisphosphate 3-kinase catalytic subunit alpha isoform (Homo sapiens) (P42336 whole entry, canonical isoform): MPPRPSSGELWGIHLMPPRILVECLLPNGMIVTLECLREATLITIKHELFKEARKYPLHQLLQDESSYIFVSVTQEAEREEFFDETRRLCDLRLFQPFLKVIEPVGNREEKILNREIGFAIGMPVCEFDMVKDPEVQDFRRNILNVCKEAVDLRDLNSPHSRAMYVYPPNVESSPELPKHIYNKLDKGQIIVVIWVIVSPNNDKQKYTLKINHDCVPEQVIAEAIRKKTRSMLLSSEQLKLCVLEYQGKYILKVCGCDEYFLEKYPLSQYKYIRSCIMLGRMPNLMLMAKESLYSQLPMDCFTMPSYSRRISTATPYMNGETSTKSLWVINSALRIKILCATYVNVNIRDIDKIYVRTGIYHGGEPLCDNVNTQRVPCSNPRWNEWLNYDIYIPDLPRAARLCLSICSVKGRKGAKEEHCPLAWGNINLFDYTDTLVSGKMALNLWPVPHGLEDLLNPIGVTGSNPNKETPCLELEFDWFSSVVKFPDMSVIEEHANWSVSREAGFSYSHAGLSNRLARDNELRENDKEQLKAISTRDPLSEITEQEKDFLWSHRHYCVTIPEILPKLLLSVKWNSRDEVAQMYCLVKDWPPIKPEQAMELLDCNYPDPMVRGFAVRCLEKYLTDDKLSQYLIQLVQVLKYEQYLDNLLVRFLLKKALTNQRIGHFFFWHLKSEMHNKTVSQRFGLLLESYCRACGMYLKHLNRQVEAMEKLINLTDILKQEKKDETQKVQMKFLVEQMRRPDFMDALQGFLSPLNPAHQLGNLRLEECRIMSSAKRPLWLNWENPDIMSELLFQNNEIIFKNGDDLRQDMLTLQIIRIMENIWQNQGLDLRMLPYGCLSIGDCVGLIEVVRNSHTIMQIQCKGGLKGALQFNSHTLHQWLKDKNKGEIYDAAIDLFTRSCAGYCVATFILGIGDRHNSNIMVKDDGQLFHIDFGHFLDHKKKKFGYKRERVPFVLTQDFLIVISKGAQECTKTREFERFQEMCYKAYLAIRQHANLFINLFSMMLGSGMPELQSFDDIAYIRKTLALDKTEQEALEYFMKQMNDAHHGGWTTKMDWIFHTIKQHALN
Assay [15] has the same target. The note with it: at 1 µM.
In assay [16] the target is T3, Phosphatidylinositol 4,5-bisphosphate 3-kinase catalytic subunit delta isoform (Homo sapiens) (UniProt O00329).
T3 sequence (whole entry): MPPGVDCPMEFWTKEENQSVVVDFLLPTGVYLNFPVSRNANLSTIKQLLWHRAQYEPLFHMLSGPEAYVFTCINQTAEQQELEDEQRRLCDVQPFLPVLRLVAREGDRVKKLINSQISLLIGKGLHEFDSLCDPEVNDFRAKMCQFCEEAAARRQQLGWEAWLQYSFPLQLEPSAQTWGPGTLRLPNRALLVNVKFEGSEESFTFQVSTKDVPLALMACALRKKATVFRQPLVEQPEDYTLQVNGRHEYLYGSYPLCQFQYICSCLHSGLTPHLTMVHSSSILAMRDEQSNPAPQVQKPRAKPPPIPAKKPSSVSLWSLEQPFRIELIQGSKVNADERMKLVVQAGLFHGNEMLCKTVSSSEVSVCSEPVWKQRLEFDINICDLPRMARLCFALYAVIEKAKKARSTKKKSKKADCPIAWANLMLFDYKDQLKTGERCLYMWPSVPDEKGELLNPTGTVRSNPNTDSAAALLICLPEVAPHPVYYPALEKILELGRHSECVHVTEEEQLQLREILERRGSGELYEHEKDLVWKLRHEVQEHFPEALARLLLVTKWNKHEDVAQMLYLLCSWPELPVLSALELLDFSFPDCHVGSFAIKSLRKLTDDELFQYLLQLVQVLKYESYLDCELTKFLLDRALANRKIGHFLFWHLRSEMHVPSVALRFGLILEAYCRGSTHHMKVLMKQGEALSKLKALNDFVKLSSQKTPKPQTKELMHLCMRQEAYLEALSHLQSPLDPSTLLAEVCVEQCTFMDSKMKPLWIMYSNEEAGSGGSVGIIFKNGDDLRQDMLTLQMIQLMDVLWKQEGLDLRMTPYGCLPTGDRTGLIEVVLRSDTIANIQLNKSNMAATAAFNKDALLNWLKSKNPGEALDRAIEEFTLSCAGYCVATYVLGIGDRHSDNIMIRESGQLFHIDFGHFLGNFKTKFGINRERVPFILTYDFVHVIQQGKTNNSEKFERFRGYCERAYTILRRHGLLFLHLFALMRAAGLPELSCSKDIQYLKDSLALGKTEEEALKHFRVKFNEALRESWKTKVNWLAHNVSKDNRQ
The note with it: at 0.1 µM.

Assay [17] deals with T3, Phosphatidylinositol 4,5-bisphosphate 3-kinase catalytic subunit delta isoform (Homo sapiens). Particulars: at 1 µM.
Assay [18] concerns the target Phosphatidylinositol 4-kinase beta (Homo sapiens) (UniProt Q9UBF8). The note with it: at 0.1 µM.
The target is the same in assay [19]. The note with it: at 1 µM.
For assay [20], the target named is Sphingosine kinase 1 (Homo sapiens) (UniProt Q9NYA1). The note with it: at 0.1 µM.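 Further: mean percent inhibition of SPHK1 activity, measured within the GSK PKIS screening panel.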
Sequence of Sphingosine kinase 1 (Homo sapiens) (Q9NYA1 whole entry): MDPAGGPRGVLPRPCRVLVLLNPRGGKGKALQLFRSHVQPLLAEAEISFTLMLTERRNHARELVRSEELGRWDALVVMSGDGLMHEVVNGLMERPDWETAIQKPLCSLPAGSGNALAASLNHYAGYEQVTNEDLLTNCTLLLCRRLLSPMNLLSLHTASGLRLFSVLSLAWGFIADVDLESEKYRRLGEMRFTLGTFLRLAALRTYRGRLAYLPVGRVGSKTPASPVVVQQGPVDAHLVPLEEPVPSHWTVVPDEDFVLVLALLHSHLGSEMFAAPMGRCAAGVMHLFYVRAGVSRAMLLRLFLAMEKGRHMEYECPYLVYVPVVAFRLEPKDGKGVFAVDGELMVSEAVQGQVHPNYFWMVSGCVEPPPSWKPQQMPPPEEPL

As usually defined, the inhibition is the change of the read-out against control, counted positive when it falls.

Sequence of SRSF protein kinase 3 (Homo sapiens) (Q9UPE1 whole entry): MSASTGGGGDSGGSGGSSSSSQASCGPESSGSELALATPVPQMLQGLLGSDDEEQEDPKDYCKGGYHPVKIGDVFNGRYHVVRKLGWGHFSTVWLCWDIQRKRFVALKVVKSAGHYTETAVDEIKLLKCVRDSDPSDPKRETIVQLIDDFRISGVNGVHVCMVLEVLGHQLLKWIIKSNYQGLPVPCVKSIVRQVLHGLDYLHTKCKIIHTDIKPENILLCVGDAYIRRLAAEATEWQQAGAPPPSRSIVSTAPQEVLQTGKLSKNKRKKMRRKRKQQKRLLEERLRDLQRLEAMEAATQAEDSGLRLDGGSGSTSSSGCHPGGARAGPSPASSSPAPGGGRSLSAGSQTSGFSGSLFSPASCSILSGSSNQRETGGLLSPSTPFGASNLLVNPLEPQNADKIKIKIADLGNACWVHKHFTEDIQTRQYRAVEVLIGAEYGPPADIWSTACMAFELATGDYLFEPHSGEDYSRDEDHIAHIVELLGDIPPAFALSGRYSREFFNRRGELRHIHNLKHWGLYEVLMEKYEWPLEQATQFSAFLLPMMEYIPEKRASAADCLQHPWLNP
Sequence of Mitogen-activated protein kinase 11 (Homo sapiens) (Q15759 whole entry): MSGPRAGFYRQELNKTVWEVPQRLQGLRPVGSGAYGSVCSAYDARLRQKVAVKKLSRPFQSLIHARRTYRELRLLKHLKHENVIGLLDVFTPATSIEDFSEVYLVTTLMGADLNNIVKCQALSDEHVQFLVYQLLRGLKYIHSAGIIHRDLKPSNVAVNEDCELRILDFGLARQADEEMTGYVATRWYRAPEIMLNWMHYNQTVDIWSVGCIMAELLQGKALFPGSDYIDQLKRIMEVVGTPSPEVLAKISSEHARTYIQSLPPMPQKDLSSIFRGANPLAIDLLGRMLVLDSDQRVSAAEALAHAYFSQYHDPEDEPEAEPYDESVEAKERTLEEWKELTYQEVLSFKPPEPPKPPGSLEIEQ
Sequence of Mitogen-activated protein kinase 3 (Homo sapiens) (P27361 whole entry): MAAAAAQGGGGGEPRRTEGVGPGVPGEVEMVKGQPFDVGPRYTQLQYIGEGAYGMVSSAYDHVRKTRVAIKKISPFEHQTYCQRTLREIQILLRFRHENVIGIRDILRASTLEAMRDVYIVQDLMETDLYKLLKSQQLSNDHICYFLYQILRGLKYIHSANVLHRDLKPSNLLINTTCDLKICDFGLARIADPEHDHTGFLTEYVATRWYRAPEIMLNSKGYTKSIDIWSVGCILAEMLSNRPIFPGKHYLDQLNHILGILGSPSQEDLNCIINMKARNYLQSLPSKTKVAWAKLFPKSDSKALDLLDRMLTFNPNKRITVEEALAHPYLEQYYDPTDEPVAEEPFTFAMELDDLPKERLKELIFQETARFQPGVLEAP
Sequence of Phosphatidylinositol 4-kinase beta (Homo sapiens) (Q9UBF8 2-816 limits assumed): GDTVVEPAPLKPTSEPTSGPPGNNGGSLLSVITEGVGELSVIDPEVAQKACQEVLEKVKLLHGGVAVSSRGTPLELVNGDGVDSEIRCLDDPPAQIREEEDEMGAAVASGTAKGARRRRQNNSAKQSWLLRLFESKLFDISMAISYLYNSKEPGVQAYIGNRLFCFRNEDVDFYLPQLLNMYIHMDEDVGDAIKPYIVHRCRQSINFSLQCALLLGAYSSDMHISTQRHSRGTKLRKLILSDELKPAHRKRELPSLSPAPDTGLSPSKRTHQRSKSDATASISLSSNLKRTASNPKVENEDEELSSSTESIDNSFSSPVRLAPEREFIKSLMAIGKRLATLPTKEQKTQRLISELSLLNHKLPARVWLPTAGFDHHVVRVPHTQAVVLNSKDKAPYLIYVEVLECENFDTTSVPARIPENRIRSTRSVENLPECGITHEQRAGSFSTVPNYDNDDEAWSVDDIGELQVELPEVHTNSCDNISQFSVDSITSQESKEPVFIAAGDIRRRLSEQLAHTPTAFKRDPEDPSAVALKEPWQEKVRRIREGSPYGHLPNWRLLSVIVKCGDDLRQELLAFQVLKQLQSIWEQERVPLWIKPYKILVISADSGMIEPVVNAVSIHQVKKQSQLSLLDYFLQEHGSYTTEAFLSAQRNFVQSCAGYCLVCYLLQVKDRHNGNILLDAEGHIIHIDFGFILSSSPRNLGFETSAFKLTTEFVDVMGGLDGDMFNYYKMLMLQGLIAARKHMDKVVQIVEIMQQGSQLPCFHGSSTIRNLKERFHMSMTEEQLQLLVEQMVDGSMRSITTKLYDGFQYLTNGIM

Regarding `CN(c1ccc(NC(=O)Nc2ccc(OC(F)(F)F)cc2)cc1)c1ccnc(Nc2cccc(S(N)(=O)=O)c2)n1`, the inhibition was 3.33% in [1]; -1.09% in assay [2]; 16.6% in [3]; 4.8% in [4]; 13.6% in assay [5]; 4.81% in assay [6]. In addition, the inhibition is 16.7% in [7]; 2.86% in assay [8]; 6.6% in [9]; 2.28% in assay [10]; 11.2% in [11]; -0.74% in [12]. Also, the inhibition was 1.1% in assay [13]; 2.98% in [14]; 5.04% in assay [15]; 1.08% in assay [16]; 3.29% in [17]; -1.47% in assay [18]. The inhibition in assay [19] was 3.37%; in [20] it was -0.13%.
As to `CS(=O)(=O)Nc1cccc(-c2ccc3c(NC(=O)C4CC4)n[nH]c3c2)c1`, the inhibition in assay [1] was 1.38%; in [2], -2.12%; in assay [3], -0.78%; in assay [4], -1.33%; in [5], 6.14%; in [6], 2.35%. In addition, the inhibition in assay [7] is 10.1%; in [8], -1.65%; in assay [9], 1.02%; in [10], 1.49%; in [11], 0.75%; in assay [12], -2.53%. Moreover, the inhibition in assay [13] is -4.93%; in [14], -0.25%; in assay [15], -0.59%; in assay [16] it was 1.13%; in assay [17], 4.97%; in assay [18], -1.63%. For the same compound, the values for the inhibition in assay [19] and in assay [20] were 4.39% and 0.08%, respectively.
For the compound `OCc1ccc(-c2nc(-c3ccccn3)c(-c3ccc4c(c3)OCO4)[nH]2)cc1`, the inhibition in [1] was 1.38%; in assay [2], 1.23%; in assay [3], -0.15%; in [4], 4.43%; in assay [5] it was 14.9%; in assay [6] it was 4.13%. Further, the inhibition in assay [7] was 4.4%; in [8], 3.05%; in assay [9], 4.05%; in assay [10], 0.63%; in [11] it was 2.49%; in assay [12] it was -1.33%. Also, the inhibition in assay [13] was -3.19%; in assay [14], 3.36%; in assay [15], 2.23%; in [16] it was 1.52%; in assay [17] it was 3.07%; in assay [18] it was -1.63%. Besides, the inhibition was -0.21% in [19] and 0% in [20].
As to `Nc1nccc(-c2c(-c3ccc(F)cc3)nn3cc(C(F)(F)F)ccc23)n1`, the inhibition was 2.32% in assay [1]; -1.48% in assay [2]; -1.99% in [3]; 7.89% in assay [4]; 47.2% in assay [5]; 4.49% in [6]. Besides, the inhibition in assay [7] is 10.5%; in [8] it was 0.69%; in assay [9] it was -1.62%; in [10], 1.12%; in assay [11], 1.01%; in assay [12], -0.96%. The inhibition was -1.1% in assay [13]; 0.15% in assay [14]; 0.75% in assay [15]; 0.55% in assay [16]; 0.3% in assay [17]; -4.79% in assay [18]. In addition, the figures for the inhibition in assay [19] and in assay [20] were -4.51% and 4.09%, respectively.
Take `COC(=O)c1cncc(/C=C/c2c(C)cc(O)cc2C)c1`: the inhibition in assay [1] was 3.36%; in assay [2], 1.31%; in [3], 1.48%; in assay [4] it was 1.5%; in assay [5] it was 5.57%; in [6], 0.99%. Further, the inhibition in assay [7] is 3.92%; in [8], 1.59%; in assay [9] it was 4.29%; in assay [10], -1.81%; in assay [11], 1.22%; in [12], 0.45%. For the same compound, the inhibition in assay [13] was found to be 2.47%; in [14] it was 2.59%; in [15], 2.56%; in assay [16], 3.23%; in assay [17] it was 2.23%; in assay [18] it was 2.65%. In addition, the figures for the inhibition in assay [19] and in assay [20] were 0.11% and 2.52%, respectively.
On to `Nc1ccc(C#Cc2cncnc2Nc2ccc(OCc3cccc(F)c3)c(Cl)c2)cc1`, for which the inhibition was 1.8% in assay [1]; -1.31% in [2]; -1.26% in assay [3]; 7.8% in assay [4]; 8.07% in [5]; 5.64% in assay [6]. In addition, the inhibition in assay [7] was 6.16%; in assay [8], 2.44%; in assay [9], 1.41%; in assay [10], 2.15%; in [11] it was 2.1%; in assay [12], -1.42%. The inhibition in assay [13] was -0.29%; in [14] it was 2.27%; in assay [15], 3.14%; in assay [16], 0.98%; in [17], 1.62%; in assay [18], 5.59%. Also, the inhibition in assay [19] came to 0.07%; in assay [20], 0.21%.
Consider `Cc1ccc(C(=O)NC2CC2)cc1-c1ccc2[nH]ncc2c1`, for which the inhibition is -2.12% in assay [1]; 2.03% in assay [2]; -0.89% in [3]; 3.93% in assay [4]; 52.8% in assay [5]; 4.23% in assay [6]. For the same compound, the inhibition in [7] was 28.2%; in assay [8] it was -4.94%; in assay [9], -5.34%; in [10], -3.26%; in assay [11], -1.96%; in [12], -0.04%. The inhibition in assay [13] was 1.22%; in assay [14] it was -3.9%; in assay [15], -3.53%; in assay [16], -1.94%; in [17] it was -0.26%; in assay [18] it was 4.33%. Further, the inhibition in assay [19] was -2.52%; in assay [20], -0.6%.
